ChEMBL document CHEMBL3988442, “University of Dundee, Small-Polar-MMV Screening Library” (2021)
Hit rate of the full screen: of about 48,000 compounds, about 13,000 (27%) showed an effect of 50% or more. This is one part of the list.

tested on: Wolbachia pipientis; experiment: Anti-Wolbachia Cell-Based Screen; format: functional; set-up: scale not given: in the data most compounds retested in dose-response had high values; conditions: 5 µM

| Structure (SMILES) | Percent Effect [%] |
| --- | --- |
| O=C1Nc2ccccc2CC12CCCN2Cc1ccccn1 (stereo not drawn) | 100.2 |
| CCc1cnc(N2CC3(CCN(Cc4ccsc4)C3)C2)nc1.O=C(O)C(F)(F)F | 18.1 |
| CCOC(=O)N1CCC2(CCNC2)C1.Cl (stereo not drawn) | -20.05 |
| CCc1ccc(CN2C[C@H](OC)[C@H]3COC[C@H]32)o1.O=C(O)C(F)(F)F | 106.4 |
| CC(Cn1ccnc1)NCc1n[nH]c2c1CCC2 (stereo not drawn) | -9.016 |
| CCCN(CCN(C)C)C(=O)Cc1cn2ccsc2n1 | -3.087 |
| c1ccc(CCN2CCOC3(CCc4ccccc43)C2)nc1 (stereo not drawn) | -3.634 |
| O=C(O)C(F)(F)F.c1cnc(N2CCCC3(CCN(CC4CCC4)C3)C2)nc1 (stereo not drawn) | -2.816 |
| O=C1[C@H]2CN(C3CCOCC3)C[C@H]2CN1Cc1cccnc1 | -4.896 |
| COCC1CC2(CCNCC2)CN1c1ncccn1 (stereo not drawn) | -4.112 |
| Cc1noc(C)c1CN(C)C(=O)CN1CC(c2ccccc2)CC1=O (stereo not drawn) | -0.5183 |
| CCNCCc1nc2cc(F)ccc2[nH]1.Cl | -10.45 |
| CCCn1nc(C)c(-c2cncn2CC2(N(C)C)CCC(C)CC2)c1C (stereo not drawn) | 117 |
| CC[C@H](N)Cn1nc(-c2cccs2)oc1=O.Cl | -4.464 |
| CNS(=O)(=O)CC(=O)NC(C)Cc1cccc(Cl)c1 (stereo not drawn) | -8.41 |
| O=C(O)C(F)(F)F.O=C(O)C(F)(F)F.O=C([C@H]1CN(Cc2ccncc2)C[C@H]2OCC[C@@H]12)N1CCCCO1 | 11.08 |
| Cc1cccnc1CCNC(=O)[C@@]12CNC[C@@H]1CN(S(C)(=O)=O)C2 | -16.39 |
| O=C(CC1CC1)N1C[C@H]2CCN[C@H]2C1 | 112.4 |
| Cc1ccc(N2CCCN(C(=O)c3cn(C)c4ccccc34)CC2)nn1 | 7.774 |
| Fc1cccc(CN2CCC3(CCN3c3ncccn3)C2)c1.O=C(O)C(F)(F)F (stereo not drawn) | 74.85 |
| O=C(O)C(F)(F)F.O=C1[C@H]2CN(Cc3ccc(F)cc3)C[C@H]2CN1c1cncnc1 | -0.4188 |
| CCC(O)Cn1cc(C2=CCN(Cc3cc(O)nc(C)n3)CC2)cn1 (stereo not drawn) | 5.407 |

| Structure (SMILES) | Percent Effect [%] |
| --- | --- |
| CC(C)NC(=O)NC[C@H]1C[C@@H]2CCN1C[C@@H]2CN(C)c1ccccc1 | -10.33 |
| O=C(C1CC(=O)N(c2ccccc2Br)C1)N1CCC2(CC1)OCCO2 (stereo not drawn) | -9.549 |
| Cc1nn(C)c2nc(N3CCCCC3c3cccnc3)sc12 (stereo not drawn) | 116.8 |
| O=C(N[C@H]1COC[C@@H]1N1CCCC1)c1csc(-c2cccs2)n1 | 103.2 |
| CN(Cc1ccco1)[C@@H]1CN(Cc2cccnc2)[C@@H]2CCCO[C@H]12.O=C(O)C(F)(F)F.O=C(O)C(F)(F)F.O=C(O)C(F)(F)F | 8.312 |
| Cc1noc(C)c1CN1CCN(C)c2ncccc2C1.O=C(O)C(F)(F)F.O=C(O)C(F)(F)F | -16.26 |
| CCOCCCNC(=O)c1cn(C(C)(C)C)c2ncccc12 | 117.9 |
| Cc1noc([C@@H]2C[C@H]3OCC[C@H]3N(C(C)C)C2)n1.O=C(O)C(F)(F)F | 82.77 |
| CN1CCN(S(C)(=O)=O)Cc2cccnc21 | 126.5 |
| CN1CCO[C@@H]2CN(C(=O)c3ccc4ncccc4c3)CC[C@@H]2C1.O=C(O)C(F)(F)F.O=C(O)C(F)(F)F | -8.044 |
| O=C(O)C(F)(F)F.O=C(O)C(F)(F)F.O=C1NCC[C@]12CN(Cc1ccncc1)C[C@H]2c1ccccc1 | 4.919 |
| Cc1noc(C)c1CN1CC[C@@H]2O[C@H](COCC3CC3)CC[C@@H]21.O=C(O)C(F)(F)F | 3.642 |
| CN1CCN2C(=O)N(C3CCCCC3)C[C@H]2C1 | -7.779 |
| Cc1noc(C)c1CN1C[C@@H]2C[C@H](C(=O)NCC3CC3)N(C)[C@@H]2C1.O=C(O)C(F)(F)F.O=C(O)C(F)(F)F | 97.39 |
| Cc1nc(C(=O)N[C@H]2COC[C@@H]2N2CCCCC2)cs1 | 100.8 |
| CN1CCC(N2CCOC3(CCCC3)C2)C1=O (stereo not drawn) | 17.36 |
| c1coc(CN2CC[C@@H]3O[C@@H](COCc4ccncc4)CC[C@@H]32)c1 | 67.65 |
| COCCNC(=O)c1cn(C(C)(C)C)c2ncccc12 | 1.004 |
| Cc1noc([C@]23COC[C@H]2CN(C(C)C)C3)n1.O=C(O)C(F)(F)F | -9.217 |
| COc1cc(CNC(C)Cn2cccn2)cc(Cl)c1OC.Cl (stereo not drawn) | 86.44 |
| Cc1ccc2c(n1)N(C)CCN(Cc1ccco1)C2.O=C(O)C(F)(F)F.O=C(O)C(F)(F)F | -3.328 |
| O=C(O)C(F)(F)F.O=C(O)C(F)(F)F.O=C1[C@H]2CN(Cc3ccoc3)C[C@H]2CN1Cc1ccncc1 | 1.4 |

| Structure (SMILES) | Percent Effect [%] |
| --- | --- |
| Cn1cc(CN2CCN3C[C@H](Oc4cccnc4)C[C@H]3C2)cn1 | -3.726 |
| CNC(=O)[C@@H]1[C@H]2CNCCN2C[C@H]1c1ccccc1 | 84.83 |
| Cc1cccc(CN2CC3C[C@]3(NC(=O)c3ccco3)C2)n1 (stereo partly drawn) | -15.21 |
| Fc1cnc(N2CCCC3(CN(Cc4cccs4)CCO3)C2)nc1.O=C(O)C(F)(F)F (stereo not drawn) | 111.6 |
| O=C(CCc1cscn1)N1CCC(C(=O)O)(c2ccccc2)CC1 | -1.592 |
| CCCN1CCC2(Cc3ccccc3NC2=O)C1 (stereo not drawn) | -12.05 |
| Cc1csc([C@@H]2C[C@@H]3CCN(Cc4cc(C)on4)C[C@H]3O2)n1 | 98.39 |
| Cc1cccc(CN2C[C@@H]3OCCN(c4cnccn4)[C@@H]3C2)n1.O=C(O)C(F)(F)F | -8.161 |
| COc1cccc(CNC(C)Cn2cccn2)c1OC.Cl (stereo not drawn) | 8.103 |
| O=C(CC(F)(F)F)N1C[C@H]2CCN[C@H]2C1 | 92.17 |
| O=C(O)C(F)(F)F.O=C(O)C(F)(F)F.c1cc(CO[C@@H]2CN(Cc3ccoc3)[C@@H]3CCCO[C@@H]32)ccn1 | 101.1 |
| Cc1ccc2c(n1)N(CC1CC1)CCN(Cc1ccco1)C2.O=C(O)C(F)(F)F.O=C(O)C(F)(F)F | 13.96 |
| O=C(Nc1cccnc1)[C@H]1COC[C@H]2CN(C3CCCC3)C[C@H]21.O=C(O)C(F)(F)F.O=C(O)C(F)(F)F | 10.99 |
| CCC/C=C/c1ccc(CN2CCN(C)CC2)cn1 | -3.388 |
| COCCN1CCN(S(C)(=O)=O)Cc2cccnc21 | 94.34 |
| Cc1nc(NCc2ccco2)nc2c1COCC21CCNC1.O=C(O)C(F)(F)F (stereo not drawn) | -14.58 |
| CNC(=O)CN1C(=O)CCC12CCCN(Cc1ccccn1)C2 (stereo not drawn) | -6.812 |
| C[C@@H]1C[C@H]2CN(Cc3nccs3)C[C@H]2O1.O=C(O)C(F)(F)F | -5.34 |
| Cc1noc(CN2CC=C(c3cnn(C4CCS(=O)(=O)C4)c3)CC2)n1 (stereo not drawn) | -14.25 |
| Cl.O=C(NCC1CCCCC1)N1C[C@@H]2C[C@H]1CN2 | -10.23 |
| O=C(c1ccc(-n2ccnc2)nc1)N1CCN2CCCCC2C1 (stereo not drawn) | -5.274 |
| Cc1cc(C)n2nc(C(=O)N[C@H]3C[C@H]4CN(C)CCN4C3)cc2n1 | -14.62 |

| Structure (SMILES) | Percent Effect [%] |
| --- | --- |
| CNc1ncccc1C(=O)N1CCN(C)C2(CCN(C)CC2)C1 | -3.315 |
| CN1CCO[C@@H]2CN(S(=O)(=O)c3cccnc3)C[C@@H]2C1.O=C(O)C(F)(F)F.O=C(O)C(F)(F)F | 131.4 |
| CCCc1nc(N2CCCN3CCC[C@H]3C2)c2cnn(C)c2n1 | 64.99 |
| COCC1CC2(CCN(c3ccccn3)CC2)CN1C(C)C.O=C(O)C(F)(F)F.O=C(O)C(F)(F)F (stereo not drawn) | 104.7 |
| Cc1ccc(OCC(=O)N2CCN[C@H]3CS(=O)(=O)C[C@H]32)cn1 | -8.198 |
| CN(C)Cc1cncc2c1CCN(CC(=O)N(C)C)C2 | 91.67 |
| CCOC(=O)[C@@H]1[C@H]2CN(C(=O)OC)CCN2C[C@H]1c1ccccc1 | 104.3 |
| c1cncc(C(Cn2cnnc2)N2CCOCC2)c1 (stereo not drawn) | 3.663 |
| CC(C)=CCN1C[C@H]2CC[C@@H]1CN(C(=O)c1c[nH]c(=O)c(Cl)c1)C2 | -5.36 |
| Cc1ccccc1CNCC(O)c1ccc(OC(C)C)cc1 (stereo not drawn) | 14.53 |
| Cc1cccc(CNC(Cc2ccsc2)c2nccs2)n1 (stereo not drawn) | 152.6 |
| COC(=O)NCCC(=O)NC(C)Cc1ccccc1Br (stereo not drawn) | -17.72 |
| COc1ncccc1CN1CCC2(CC1)COCCN2C.O=C(O)C(F)(F)F.O=C(O)C(F)(F)F | -5.344 |
| Cc1cccc(CN2C(=O)C[C@@H]3[C@@H]2CCN3Cc2ccsc2)n1.O=C(O)C(F)(F)F.O=C(O)C(F)(F)F | 96.12 |
| COc1ccccc1CC(=O)N1CCN(Cc2ccco2)C[C@@H]1C | 136.4 |
| Fc1ccccc1CO[C@@H]1C[C@H]2CN(c3ncccn3)CCN2C1.O=C(O)C(F)(F)F | -0.171 |
| CCNC(=O)CCC(=O)NC(C)Cc1ccccc1Br (stereo not drawn) | 15.31 |
| CCC(C(=O)N1CCCSCC1)N1CCCC1=O (stereo not drawn) | 0.6755 |
| CCc1cc(CN(C)C(=O)CN2CC(Cc3ccccc3)CC2=O)on1 (stereo not drawn) | 4.825 |
| COCCN1C[C@H]2[C@@H](C1)N(C(=O)COc1ccccc1)CC[C@H]2OC | 0.3223 |
| O=C(O)C(F)(F)F.O=C(c1ccc[nH]1)N1CCC2(CCCN2Cc2cccnc2)CC1 | -12.51 |
| CO[C@@H]1CCN(S(=O)(=O)N(C)C)[C@@H]2CN(Cc3cccnc3)C[C@@H]21.O=C(O)C(F)(F)F.O=C(O)C(F)(F)F | -16.98 |
